This is an account of results in PubChem BioAssay (NCATS).

A short description of experiment [1]: qHTS profiling of the MIPE4 collection as inhibitors of Plasmodium falciparum (3D7) proliferation (AID 743344).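 Note: scaled between DMSO vehicle wells and 0.29 µM artemisinin as full inhibition.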 The conditions noted are these: P. falciparum 3D7 in erythrocytes, SYBR Green DNA fluorescence, 72 h; at 28.5 µM unless noted. A digest of the protocol: (§1)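 Parasite DNA was quantified by SYBR Green I fluorescence (ex 485, em 535 nm) after overnight lysis in saponin/Triton buffer at room temperature. Cultures at 0.3% parasitemia and 2.5% hematocrit were first exposed to compound for 72 h at 37 C; signals were normalised to artemisinin (0.29 uM) and vehicle wells.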

Experiment [2] is described as follows: qHTS profiling of the MIPE4 collection as inhibitors of Plasmodium falciparum (DD2) proliferation (AID 743345). The conditions noted are these: P. falciparum Dd2 in erythrocytes, SYBR Green DNA, 72 h; at 28.5 µM unless noted. A digest of the protocol:
as §1

Experiment [3] in a line: qHTS profiling of the MIPE4 collection as inhibitors of Plasmodium falciparum (DD2) proliferation (Rep 2) (AID 743346). To be noted: P. falciparum Dd2 in erythrocytes, SYBR Green DNA, 72 h; at 28.5 µM unless noted. A digest of the protocol:
as §1

Experiment [4] in a line: qHTS profiling of the MIPE4 collection as inhibitors of Plasmodium falciparum (HB3) proliferation (AID 743347).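 Note: plate controls were DMSO vehicle wells for no effect and artemisinin wells for full effect.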 To be noted: P. falciparum HB3 in erythrocytes, SYBR Green DNA, 72 h; at 28.5 µM unless noted. A digest of the protocol: as §1
For orientation: In qHTS, concentration-response curves come from the screen itself.

Experiment [5] in a line: High-throughput drug toxicity screening in the BPDCN cell line Gen2.2 (AID 1224824).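 Note: cells exposed to compounds for 48 h before reading.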 The conditions noted are these: Gen2.2 BPDCN cells; at 45.8 µM (top of the series) unless noted. A digest of the protocol: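 Gen2.2 cells (500/well) in phenol red-free RPMI with 10% FBS were exposed to compounds for 48 h at 37 °C, 5% CO2. Viability was read by CellTiter-Glo luminescence and normalized to DMSO (100%) and 9.2 uM bortezomib (0%).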

Experiment [6] in a line: High-throughput drug toxicity screening in the BPDCN cell line Cal-1 (AID 1224825). To be noted: Cal-1 BPDCN cell viability, qHTS; at 45.8 µM (top of the series) unless noted. A digest of the protocol: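 Viability of the BPDCN line Cal-1 is measured as ATP-based luminescence (CellTiter-Glo) following 48 h incubation with compounds. Percent activity uses DMSO-treated wells as 100% and 9.2 uM bortezomib as 0%.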

Experiment [7] is described as follows: qHTS assay for measurement of the activity of small molecule inhibitors on Zika virus induced Caspase-3 activity in human iPSC derived neural progenitor cells (hNPCs) (AID 1224857; active = well fitted curve in the direction sought with a large enough effect; an effect the other way counts as inactive or inconclusive; note: % of control where 0% means no effect; nearly all actives have a fitted effect of over 65% in size). A digest of the protocol: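 Quantitative HTS format: human iPSC neural progenitors, 1 h compound pretreatment, ZIKV 2 FFU/cell for 6 h at 37 C. Percent inhibition derived from luminescent caspase-3/7 signal between uninfected and infected controls.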

Experiment [8] can be described thus: qHTS assay for measurement of the activity of small molecule inhibitors on Zika virus induced Caspase-3 activity in human astrocytoma cells (AID 1224859; active = well fitted curve in the direction sought with a large enough effect; an effect the other way counts as inactive or inconclusive;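 note: plate controls were ZIKV-infected untreated cells for no effect and uninfected cells for full effect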). A digest of the protocol: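 Readout is luminescence from Caspase-Glo 3/7 added after a 6 h ZIKV infection (2 FFU/cell) of compound-pretreated (1 h) SNB-19 cells; data expressed as % inhibition versus uninfected and infected wells.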

The nature of experiment [9]: qHTS Screen of the MIPE 4.0 Collection Against Ewings Sarcoma (RDES) (AID 1259252; active = well fitted curve in the direction sought with a large enough effect; an effect the other way counts as inactive or inconclusive; note: nearly all actives have a fitted effect of over 35% in size; note: potency is the fitted concentration of half-maximal effect). A digest of the protocol: (§2)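 Here, cells in 5% FBS RPMI were exposed for two days (48 h) to compound dilutions added four hours after plating. ATP-based CellTiter-Glo luminescence measured viability, normalized to vehicle and no-cell blanks.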
The nature of experiment [10]: qHTS Screen of the MIPE 4.0 Collection Against Ewings Sarcoma (EW8) (AID 1259255; active = well fitted curve in the direction sought with a large enough effect; an effect the other way counts as inactive or inconclusive; note: nearly all actives have a fitted effect of over 35% in size; note: potency is the fitted concentration of half-maximal effect;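 for viability: 100% = DMSO-treated cells and 0% = medium-only wells without cells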). A digest of the protocol: as §2
Experiment [11] in a line: qHTS Assay for Identifying Gametocytocidal Compounds (AID 743244; active = well fitted curve in the direction sought with a large enough effect; an effect the other way counts as inactive or inconclusive;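 note: % is set by controls: 0 for no effect and ±100 for the full control effect; actives lower the fluorescent signal which means gametocytes are killed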). To be noted: P. falciparum 3D7 stage III-V gametocytes, alamarBlue, 72 h; max response: stronger effect = lower value. A digest of the protocol: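 A resazurin-based viability read-out was applied to mature P. falciparum gametocytes: 72 h compound treatment, then 24 h dye incubation, with falling fluorescence signalling gametocytocidal effect.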

Experiment [12] is described as follows: qHTS profiling for inhibitors of Plasmodium falciparum (3D7) proliferation (AID 743322).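 Note: infected erythrocytes exposed to compound for 72 h before lysis; 100% = DMSO vehicle wells and 0% = 0.29 µM artemisinin.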 The conditions noted are these: P. falciparum 3D7 proliferation; at 28.7 µM (top of the series) unless noted. A digest of the protocol: as §1
A short description of experiment [13]: qHTS profiling for inhibitors of Plasmodium falciparum (DD2) proliferation (AID 743323). To be noted: lower = more inhibition; at 28.7 µM (top of the series) unless noted. A digest of the protocol: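 P. falciparum Dd2-infected erythrocytes (0.3% parasitemia, 2.5% hematocrit) exposed 72 h at 37 C, 5% CO2. Lysis with SYBR Green, overnight at room temperature, fluorescence 485/535 nm; normalized to 0.29 uM artemisinin and DMSO.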

Experiment [14] in a line: qHTS profiling for inhibitors of Plasmodium falciparum (HB3) proliferation (AID 743324; active = well fitted curve in the direction sought with a large enough effect; an effect the other way counts as inactive or inconclusive;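 note: 100% = DMSO vehicle wells and 0% = artemisinin-treated control wells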). To be noted: Plasmodium falciparum HB3 blood-stage proliferation; at 28.7 µM (top of the series) unless noted. A digest of the protocol: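 SYBR Green fluorescence (485 ex/535 em) of lysed cultures, incubated overnight at room temperature in the dark, quantifies parasite DNA. Infected erythrocytes at 0.3% parasitemia and 2.5% hematocrit were exposed 72 h; values normalized to DMSO and 0.29 uM artemisinin controls.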

SMILES strings stand for the structures. Where “and” joins values, the source holds several entries; their conditions need not be identical. Equal values may be shown once. Records with an inconclusive call do not appear. Calls of active or inactive are those of the source. Unless noted, the rule behind the calls is not given here.

Consider `CC(C=CC1=C(C)CCCC1(C)C)=CC=CC(C)=CC(=O)O`, for which the parasite growth, % of DMSO control in [1] was 76.8% and 52.8%. Besides, the parasite growth remaining, % of DMSO control (lower = more inhibition) in [2] was 85.9% and 87.9%. The parasite growth, % of control (lower = inhibition) in experiment [3] was 81.2% and 51.5%. Besides, the growth, % of control in experiment [4] was 106% and 85.5%. Also, the cell viability, % of control (lower = more cytotoxic) in experiment [5] was 49.1% and 83.4%. Also, in experiment [6], the viability (% of control) is 39.4% and 7.95%. In addition, the Potency result in [7] and in experiment [8] was “inactive” each time. Further, the Potency in [9] is 23.5 µM (active); in [10], 20.9 µM (active) and 9.35 µM (active).
On to `Fc1ccc(Cl)cc1-c1nc(Nc2ccncc2)c2nccnc2n1`, for which, in [11], the max response is -14.2% (inactive). Besides, the remaining parasite growth % (stronger effect = lower value) in experiment [12] worked out at 5.45%. The activity, percent of control in [13] stood at 25.3%. Further, the remaining proliferation (% of control), lower = more inhibition in experiment [14] is 13.2%. The compound also displayed a parasite growth, % of DMSO control in experiment [1] of 22.1%. This compound also came in with a parasite growth remaining, % of DMSO control (lower = more inhibition) in experiment [2] of 37%. In addition, the parasite growth, % of control (lower = inhibition) in experiment [3] is 30.8%. The growth, % of control in experiment [4] was 8.98%. Besides, the cell viability, % of control (lower = more cytotoxic) in experiment [5] was determined as 443%. In addition, the viability (% of control) in [6] worked out at 85.1%. For the same compound, the Potency result in experiment [7], in experiment [8] and in [9] was “inactive” throughout.
Take `CCCn1c(=O)c2[nH]c(C34CC5CC3C[C@@H](C5)C4)nc2n(CCC)c1=O`: the max response in [11] was 25.8% (inactive). The compound further gave a remaining parasite growth % (stronger effect = lower value) in experiment [12] of 89.8%. In [13], this compound displayed an activity, percent of control of 85.1%. The compound further showed a remaining proliferation (% of control), lower = more inhibition in experiment [14] of 59.4%. Further, the parasite growth, % of DMSO control in [1] stood at 16.5%. For the same compound, the parasite growth, % of control (lower = inhibition) in experiment [3] stood at 17.3%. For the same compound, in [4], the growth, % of control was determined as 5.74%. The cell viability, % of control (lower = more cytotoxic) in experiment [5] was found to be 214%. Also, the viability (% of control) in [6] is 125%. The Potency result in experiment [7] and in [8] was “inactive” throughout.
Turning to `CCOc1ccn(-c2ccc(F)cc2)c(=O)c1C(=O)Nc1ccc(Oc2ccnc(N)c2Cl)c(F)c1`, the max response in experiment [11] is 18.8% (inactive). Further, in experiment [12], the remaining parasite growth % (stronger effect = lower value) amounted to 83.7%. The activity, percent of control in experiment [13] came out at 56.6%. Further, the remaining proliferation (% of control), lower = more inhibition in experiment [14] worked out at 36.7%. In [1], this compound showed a parasite growth, % of DMSO control of 41.2%. Also, in experiment [2], the parasite growth remaining, % of DMSO control (lower = more inhibition) is 80.4%. Also, the parasite growth, % of control (lower = inhibition) in [3] worked out at 36%. This compound returned a growth, % of control in [4] of 73%. For the same compound, the cell viability, % of control (lower = more cytotoxic) in experiment [5] is 145%. The viability (% of control) in [6] came to 23.7%. The Potency result in experiment [7] and in experiment [8] was “inactive” each time. For the same compound, the Potency in [9] was 23.5 µM (active).
`Cc1ccccc1C(C(=O)NC1CCCC1)N(C(=O)Cn1cnc2ccccc21)c1cccc(F)c1` (stereo unspecified): in experiment [11], the max response was -12.2% (inactive). The same compound registered a remaining parasite growth % (stronger effect = lower value) in experiment [12] of 45.1%. This compound returned an activity, percent of control in [13] of 58.9%. For the same compound, the remaining proliferation (% of control), lower = more inhibition in [14] worked out at 34.4%. Moreover, the parasite growth, % of DMSO control in [1] amounted to 72.9%. The parasite growth, % of control (lower = inhibition) in experiment [3] was 38%. The growth, % of control in experiment [4] was 97.9%. In addition, the cell viability, % of control (lower = more cytotoxic) in [5] turned out to be 30.2%. Further, the viability (% of control) in [6] was found to be 102%. The Potency result in experiment [7] and in [8] was “inactive” each time.
Take `COc1ccc(-c2oc3cc(OC)ccc3c2C(=O)c2ccc(C#N)cc2)cc1`: the max response in [11] is 8.18% (inactive). For the same compound, the remaining parasite growth % (stronger effect = lower value) in [12] came to 62.8%. For the same compound, the activity, percent of control in experiment [13] amounted to 77%. The same compound had a remaining proliferation (% of control), lower = more inhibition in experiment [14] of 23.4%. Also, the parasite growth, % of DMSO control in experiment [1] was 23.1%. Moreover, in experiment [2], the parasite growth remaining, % of DMSO control (lower = more inhibition) came out at 81.9%. Moreover, the parasite growth, % of control (lower = inhibition) in [3] came to 14.8%. In addition, in experiment [4], the growth, % of control turned out to be 16.7%. Also, the cell viability, % of control (lower = more cytotoxic) in experiment [5] stood at 84.5%. For the same compound, the viability (% of control) in [6] was 19.6%. The Potency entry in experiment [7], in experiment [8], in [9] and in experiment [10] was “inactive” each time.
Turning to `COc1ccc([C@@H]2CC(=O)c3c(O)cc(O[C@@H]4O[C@H](CO[C@@H]5O[C@@H](C)[C@H](O)[C@@H](O)[C@@H]5O)[C@@H](O)[C@H](O)[C@@H]4O)cc3O2)cc1O`, the parasite growth, % of DMSO control in [1] was 83.3% and 61.8%. In [2], the parasite growth remaining, % of DMSO control (lower = more inhibition) was 90.3% and 85.6%. In [3], the parasite growth, % of control (lower = inhibition) was 120% and 81.3%. For the same compound, the growth, % of control in experiment [4] is 92% and 93.5%. For the same compound, in [5], the cell viability, % of control (lower = more cytotoxic) is 52.6% and 176%. For the same compound, in experiment [6], the viability (% of control) was 54.1% and 116%. The Potency entry in experiment [7], in [8] and in experiment [10] was “inactive” throughout.
